Experimental data: PubChem BioAssay (NCI)
The panel holds about 83,000 compounds, 20% with a hit somewhere; the sample as a whole holds those more often.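 Method: cells in 96-well plates; compound added at one concentration; 48 h incubation; percent growth measured; values under 10 scored active.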 Values without a mark were called inactive. Activity calls are given as the source filed them.

Columns and labels:
Assay in all cases: NCI-60 one-dose screen, 48 h (100 = growth as untreated, 0 = no growth, -100 = all killed)
T-47D breast = details: 10 µM
BT-549 breast = details: 10 µM unless noted
MDA-MB-435 melanoma = details: 10 µM unless noted
SW-620 colon = details: 10 µM unless noted
MCF7 breast = details: 10 µM unless noted
HCT-116 colon = details: 10 µM unless noted
HCC-2998 colon = details: 10 µM unless noted
KM12 colon = details: 10 µM unless noted

Row | Structure (SMILES) | growth (T-47D breast) | growth (BT-549 breast) | growth (MDA-MB-435 melanoma) | growth (SW-620 colon) | growth (MCF7 breast) | growth (HCT-116 colon) | growth (HCC-2998 colon) | growth (KM12 colon)
1 | FC(F)(F)c1cc(CNc2nc(Cl)ncc2Br)cc(C(F)(F)F)c1 | 82.1% | 90% | 45.9% | 103% | 93.3% | 96.1% | 97.8% | 71.2%
2 | CC(=O)c1cc(C)c(OC(=O)c2ccccc2)c(C)c1 | 74.9% | 97.6% | 95.2% | 103% | 105% | 93.7% | 100% | 104%
3 | Cc1ccc(C2SCC(=O)N2NC(=O)c2[nH]c3ccc(F)cc3c2-c2ccccc2)cc1 (stereo not drawn) | 91.3% | 93.2% | 96.3% | 102% | 93.1% | 80.1% | 70.2% | 96.1%
4 | c1ccc(-c2nc(N3CCOCC3)c3c4c(sc3n2)CCCCCC4)nc1 | 17.8% | 58.3% | 61.9% | 86.9% | 3.9% (active) | 27.7% | 72.7% | 44.7%
5 | COc1ccc(-n2c(SCc3cc(OC)c(OC)c(OC)c3)nc3ccc(C)cc3c2=O)c(OC)c1 | 33.1% | 32.1% | -55% (active) | 21% | 15.5% | 18.1% | 45.5% | 18.1%
6 | Cc1nn(-c2ccccc2)c2nc3nc4c(c(N)c3c(-c3ccc(Cl)cc3)c12)CCCC4 | 108% | 113% | 97% | 79.5% | 97.8% | 80.2% | 113% | 105%
7 | COc1ccccc1-n1c(SCc2cc(OC)c(OC)c(OC)c2)nc2ccc(Cl)cc2c1=O | 43.9% | 39.5% | -34.2% (active) | 16.9% | 15.6% | 21.1% | 56.9% | 16.4%
8 | Cn1c2c(cc(S(=O)(=O)c3ccccc3)c1=O)CCc1c-2cnn1-c1ccccc1Cl | 68% | 101% | 100% | 116% | 96.2% | 109% | 118% | 112%
9 | O=C1CC2c3cc(-c4cc5ccccc5o4)ccc3CCN2C(=O)N1c1ccccc1 (stereo not drawn) | 57.4% | 92.2% | 89.3% | 111% | 88.6% | 75.3% | 110% | 101%
10 | CN1CCN(c2nc(-c3ccncc3)nc3sc4c(c23)CCCCCC4)CC1 | 90.9% | 44.3% | 77.7% | 77.1% | 60.6% | 56.5% | 37.4% | 90.9%
11 | CC1SC(c2cccc(Oc3ccccc3)c2)N(CCc2cccs2)C1=O (stereo not drawn) | 0.211% (active) | -69.2% (active) | -43.1% (active) | -3.96% (active) | -0.665% (active) | -85.6% (active) | -32.9% (active) | -25.2% (active)
12 | COc1ccc(-c2c(-c3cc4c(c(OC)c3OC)OCO4)noc2N)cc1 | 47.5% | 60.1% | -32.1% (active) | 17.9% | 19.7% | 22.2% | 20.6% | 18.9%
13 | COc1cc(/C=C2\C(=O)N(c3c(Cl)cccc3Cl)c3ccccc32)cc(OC)c1O | 51.8% | 33.4% | 35.2% | 31.4% | 25.3% | 15.7% | 44.6% | 28.4%
14 | CCOC(=O)c1c(Cl)c2c(n1Cc1cc(OC)cc(OC)c1)-c1oncc1CCC2 | 51.7% | 69.9% | -53% (active) | 16.8% | 10.7% | 23.9% | 55% | 29.6%
15 | O/N=C/c1cccs1 | 111% | 112% | 99.8% | 104% | 99.2% | 102% | 111% | 110%
16 | COc1cc(/C=C/c2cc(/C=C/c3ccc(O)c(OC)c3)n(-c3ccccc3)n2)ccc1O | -23.9% (active) | -47.2% (active) | -67.3% (active) | -22.7% (active) | -5.71% (active) | -5.83% (active) | 5.82% (active) | -28% (active)
17 | CCCCC(CCCC)(S(=O)(=O)CC)S(=O)(=O)CC | 101% | 96.6% | 97.4% | 102% | 105% | 98.9% | 111% | 96.7%
18 | COc1ccc2c(c1)c(=O)oc1c(C)c(OCC(C)=O)ccc12 | 104% | 102% | 89.4% | 101% | 101% | 104% | 98.1% | 96.6%
19 | Cc1nc2cc(Nc3nc(N4CCCCC4)nc(N4CCOCC4)n3)ccc2n1Cc1ccccc1 | -8% (active) | 63.2% | 52.8% | 44.1% | 65.5% | -49.9% (active) | 94.3% | 18.3%
20 | O=C1CC(c2ccsc2)c2snc(-c3ccc(Cl)cc3)c2N1 (stereo not drawn) | 30.6% | 32.8% | -20.9% (active) | 33.4% | 7.59% (active) | 21.5% | 58.5% | 27.6%
21 | CN1CCN(C(=O)OCCOCCOC(=O)N2CCN(C)CC2)CC1 | 109% | 98.7% | 98.9% | 117% | 102% | 94.8% | 98.4% | 104%
22 | O=c1nc(NO)[nH]c(=O)n1Cc1ccccc1 | 92.8% | 103% | 101% | 108% | 98.9% | 105% | 106% | 105%
23 | COc1ccc(-c2c3c(N)c4c(nc3nc3c2c(C)nn3-c2ccccc2)CCCCC4)cc1 | 61.2% | 80.9% | 78.8% | 83.5% | 62.8% | 27.9% | 86.6% | 84.2%
24 | COc1cc(C(=O)/C=C/c2c(-c3cccs3)nc3sccn23)cc(OC)c1OC | -1.93% (active) | 5.79% (active) | 2.16% (active) | 8.66% (active) | 11% | -14.3% (active) | -11.9% (active) | -27.2% (active)
25 | O=C(NCc1cccnc1)c1ccc([N+](=O)[O-])o1 | 57% | 4.28% (active) | -19.9% (active) | -65.3% (active) | 13.9% | -4.08% (active) | -97.6% (active) | 0.0106% (active)
26 | COc1ccc(-c2c3c(N)c4c(nc3nc3c2c(C)nn3-c2ccccc2)CCCC4)cc1 | 84% | 106% | 77.5% | 68.2% | 58.5% | 31.8% | 100% | 89.6%
